SMILES strings stand for the structures. Among all 39,000 compounds or so, about 500 (1.3%) were called active. This is one part of a sample in which actives are shown more often than they occur.

For this test, the system named is S. aureus RN4220. Briefly: growth inhibition call (relative growth <= 0.2). As to conditions: 50 µM.
Turning to `Cc1n[nH]c(=S)[nH]c1=O`, the growth inhibition call was “inactive”.
The same measure for `C[C@@H]1CN([C@@H](C)CO)C(=O)Cc2cc(NC(=O)Cn3cnnn3)ccc2O[C@H]1CN(C)S(=O)(=O)c1cccs1`: “inactive”; for `CCOc1nc2cccc(C(=O)O)c2n1Cc1ccc(-c2ccccc2-c2nnn[nH]2)cc1`: “inactive”.
On to `C[C@@H]1CCCCO[C@@H](CN(C)C(=O)Nc2ccc(C(F)(F)F)cc2)[C@@H](C)CN([C@H](C)CO)C(=O)c2cc(NS(=O)(=O)c3cn(C)cn3)ccc2O1`, for which the growth inhibition call was “inactive”.
Next, `C[C@H]1N(c2cnn(C)c2)C(=O)COC12CCN(S(C)(=O)=O)CC2`: “inactive”.
Regarding `CCCCCCCCCC(=O)N[C@@H](Cc1c[nH]c2ccccc12)C(=O)N[C@H](CC(N)=O)C(=O)N[C@@H](CC(=O)O)C(=O)N[C@@H]1C(=O)NCC(=O)N[C@@H](CCCN)C(=O)N[C@@H](CC(=O)O)C(=O)N[C@H](C)C(=O)N[C@@H](CC(=O)O)C(=O)NCC(=O)N[C@H](CO)C(=O)N[C@@H]([C@H](C)CC(=O)O)C(=O)N[C@@H](CC(=O)c2ccccc2N)C(=O)O[C@@H]1C`, the growth inhibition call was “active”.
The same measure for `CSc1ccc2c(c1)N(CCC1CCCCN1C)c1ccccc1S2.Cl` (centres undefined): “inactive”.
Next, `COc1ccc2c3c([nH]c2c1)[C@H](CO)N(Cc1ccc(cc1)Cl)C[C@]13CCN(CC1)Cc1nccs1`: “inactive”; `O=S1(=O)C[C@@H]2NC(=S)N[C@@H]2C1`: “inactive”; `COc1ccc(NC(=O)N(C)C[C@@H]2OCCCC[C@H](C)Oc3ccc(NC(=O)Cc4ccccc4)cc3C(=O)N([C@@H](C)CO)C[C@@H]2C)cc1`: “inactive”.
The same measure for `C[C@H]1CCCCO[C@H](CN(C)CC2CCCCC2)[C@@H](C)CN([C@@H](C)CO)C(=O)c2cc(NC(=O)CCC(F)(F)F)ccc2O1`: “inactive”; for `CN1C(=O)c2cc(NC(=O)C3CCC3)ccc2OC[C@H]2O[C@H](CC(=O)NCCc3ccncc3)CC[C@H]21`: “inactive”.
As to `C[C@@H]1CN([C@@H](C)CO)C(=O)c2cc(NC(=O)Nc3ccc(C(F)(F)F)cc3)ccc2O[C@@H](C)CCCCO[C@H]1CN(C)S(=O)(=O)c1cn(C)cn1`, the growth inhibition call was “inactive”.
Next, `O=C(Nc1nc(OCCN2CCCC2=O)cnc1-c1cc(Cl)cc(Cl)c1)c1cc2ccccc2s1`: “inactive”; `Cc1ccc(S(=O)(=O)N(C)C[C@@H]2OCCCC[C@H](C)Oc3ccc(NC(=O)c4ccccc4)cc3C(=O)N([C@@H](C)CO)C[C@H]2C)cc1`: “inactive”.
In the case of `CNS(=O)(=O)c1ccc(Cl)c(C(N)=O)c1`, the growth inhibition call is “inactive”.
Turning to `CC(C)(C)c1ccc(OC[C@@H](O)CN)cc1`, the growth inhibition call is “active”.
Next, `O=C(Cn1ccc([N+](=O)[O-])n1)N1CCOCC1`: “inactive”; `NCCNC(=O)c1nc(-c2ccc(Br)o2)no1`: “inactive”.
The same measure for `O=C(O)c1ccc(S(=O)(=O)N(Cl)Cl)cc1`: “inactive”.
For the compound `C=C[C@H]1CCC=C2C(=O)CCC[C@@H]21`, the growth inhibition call is “inactive”.
Next, `CN(Cc1ccccc1)C(=O)[C@H](Cc1ccc2ccccc2c1)NC(=O)[C@@H]1CCCN1C(=O)Nc1ccccc1[N+](=O)[O-]`: “inactive”; `Cc1ncc[nH]1`: “inactive”; `O=C(C[C@H]1CC[C@@H]2[C@H](COC[C@@H](O)CN2C(=O)Nc2ccc(Cl)cc2)O1)NC1Cc2ccccc2C1`: “inactive”.
Regarding `C[C@H](CO)N1C[C@H](C)[C@@H](CN(C)Cc2ccc(C(F)(F)F)cc2)Oc2ccc(NC(=O)Nc3ccc(F)cc3)cc2CC1=O`, the growth inhibition call is “inactive”.
Next, `C[C@@H]1CN([C@@H](C)CO)C(=O)c2cc(NC(=O)c3ccncc3)ccc2O[C@@H](C)CCCCO[C@@H]1CN(C)S(=O)(=O)c1cn(C)cn1`: “inactive”.
The same measure for `CC[C@H](C)[C@H](N)C1=N[C@H](C(=O)N[C@@H](CC(C)C)C(=O)N[C@H](CCC(=O)O)C(=O)N[C@H](C(=O)N[C@H]2CCCCNC(=O)[C@H](CC(N)=O)NC(=O)[C@@H](CC(=O)O)NC(=O)[C@H](Cc3cnc[nH]3)NC(=O)[C@@H](Cc3ccccc3)NC(=O)[C@H]([C@@H](C)CC)NC(=O)[C@@H](CCCN)NC2=O)[C@@H](C)CC)CS1`: “active”.
For the compound `Cn1cnc(S(=O)(=O)N2C[C@H](O)COC[C@@H]3O[C@H](CC(=O)NC4CCCC4)CC[C@H]32)c1`, the growth inhibition call is “inactive”.
Turning to `C[C@@H]1CN([C@H](C)CO)C(=O)CCCn2cc(nn2)CO[C@H]1CN(C)C(=O)c1ccc(N2CCN(C)CC2)cc1`, the growth inhibition call is “inactive”.
The same measure for `O=C(NN=Cc1ccc([N+](=O)[O-])o1)c1ccc(O)cc1`: “inactive”; for `Cc1nn(C)c2c1[C@@H](c1ccc(C(F)(F)F)cc1)C(C#N)C(=N)O2` (some centres undefined): “inactive”; for `COC1C(OC(N)=O)C(O)C(Oc2ccc3c([O-])c(NC(=O)c4ccc(O)c(CC=C(C)C)c4)c(=O)oc3c2C)OC1(C)C.[Na+]` (centres undefined): “active”.
Next, `Cc1ccc(-c2c[nH]c(=S)[nH]2)cc1`: “inactive”; `CN1CCN(C(=O)C[C@H]2CC[C@@H]3[C@H](COc4ccc(NC(=O)c5cscn5)cc4C(=O)N3C)O2)CC1`: “inactive”.
For the compound `CCCN(C)C[C@@H]1OCCCC[C@@H](C)Oc2ccc(NC(=O)Nc3ccc(C(F)(F)F)cc3)cc2C(=O)N([C@H](C)CO)C[C@H]1C`, the growth inhibition call is “active”.
Next, `O=C(C[C@H]1CC[C@@H]2[C@H](COC[C@@H](O)CN2C(=O)Nc2ccc(Cl)cc2)O1)NCCc1ccncc1`: “inactive”.
Next, `C[C@H](CO)N1C[C@H](C)[C@@H](CN(C)Cc2ccc(Cl)c(Cl)c2)Oc2ccc(NC(=O)Nc3cccc4ccccc34)cc2C1=O`: “inactive”.
The same measure for `CC(C)N1C[C@H](C)[C@@H](CN(C)Cc2ccc(Oc3ccccc3)cc2)Oc2c(NC(=O)C3CCNCC3)cccc2C1=O`: “active”.
Consider `C=CCc1ccc(O)c(OC)c1`, for which the growth inhibition call is “active”.
The same measure for `COc1ccc2c3c(n(c2c1)C)[C@@H](CO)N(C[C@]13CCN(CC1)C(=O)c1ccccc1F)C(=O)Nc1ccccc1F`: “inactive”; for `CC(=O)OC1(C(C)=O)CCC2C3CC(C)C4=CC(=O)CCC4(C)C3CCC21C` (centres undefined): “inactive”; for `COc1ccccc1CNC(=O)C[C@H]1CC[C@@H]2[C@H](COC[C@H](O)CN2C(=O)Nc2ccc(Cl)cc2)O1`: “inactive”.
The same measure for `CCCNC(=O)N1C[C@]2(CCN(CC2)S(=O)(=O)c2ccccc2)c2c(n(c3cc(ccc23)OC)C)[C@@H]1CO`: “inactive”.
The same measure for `Cc1ccc(S(=O)(=O)N(C)C[C@@H]2OCCCC[C@@H](C)Oc3ccc(NC(=O)Nc4cccc5ccccc45)cc3C(=O)N([C@@H](C)CO)C[C@@H]2C)cc1`: “inactive”.
In the case of `COc1cc(N2CCC(N3CCN(C)CC3)CC2)ccc1Nc1ncc(Cl)c(Nc2ccccc2S(=O)(=O)C(C)C)n1`, the growth inhibition call was “inactive”.
The same measure for `CC(C)Oc1cccc(CC(=O)N2CCC[C@](CC[N+]34CCC(c5ccccc5)(CC3)CC4)(c3ccc(Cl)c(Cl)c3)C2)c1`: “active”; for `CO[C@@H]1CN(C)C(=O)c2ccc(NS(C)(=O)=O)cc2OC[C@H](C)N(C(=O)C2CCCCC2)C[C@@H]1C`: “inactive”; for `CN1CCN(CC(=O)N2c3ccccc3C(=O)Nc3cccnc32)CC1.Cl.Cl`: “inactive”.
As to `C[C@@H]1CN([C@@H](C)CO)C(=O)c2cccc(NC(=O)Nc3ccc(C(F)(F)F)cc3)c2O[C@@H]1CN(C)C(=O)Nc1ccccc1`, the growth inhibition call was “active”.
